Shown are actives, neighbours in structure and some others; about 12% of the full set was active somewhere.
Pf growth 48h – inhibits P. falciparum growth in the first generation, 48 h; 310,000 tested, 5.9% active; P. falciparum luciferase growth in erythrocytes, 48 h; Potency, µM (highest dose often 28.7 µM), usual class: inhibitors
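First compound was added to culture medium, then infected red cells at 0.1% parasitemia and 2% hematocrit (final). After incubation at 37 C under 5% CO2, luciferase detection reagent was dispensed and light output recorded.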
Pf growth 96h – inhibits malaria parasite growth, 96 h. Potency, µM (doses to about 28.7 µM), usual class: inhibitors. P. falciparum luciferase reporter growth, 96 h. 320,000 tested, 6.9% active
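Two parasite generations (96 h, 37 C, 5% CO2) of compound exposure in infected erythrocytes (0.05% parasitemia, 2% hematocrit). Luciferase-reporter P. falciparum; decreased luminescence indicates inhibited growth, aimed at apicoplast-acting delayed death.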
Sm TGR block – S. mansoni TGR enzyme inhibition; Q962Y6; purified TGR, DTNB reduction, TNB absorbance 405 nm; Potency, µM (doses to about 114 µM), usual class: inhibitors; 360,000 tested, 3% active; AID 485364; also: nearly all actives have a fitted effect of over 60% in size
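Kinetic colorimetric format: TGR-catalysed, NADPH-driven DTNB reduction monitored via TNB absorbance. Enzyme dispensed at 20 nM; compound exposure 15 min at room temperature before reaction start.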
SARS PLpro yeast – SARS-CoV PLP inhibition in yeast; S. cerevisiae expressing SARS-CoV PLpro, growth rescue; Potency, µM (top dose mostly 32.9 µM), hits mostly activators; 330,000 tested, 0.19% active; AID 485353; calls by dose curve; also: nearly all actives have a fitted effect of over 55% in size
Large screens that a line does not name were inactive. Unless noted, calls follow the shape of the dose curve; as a rule, active = well fitted curve in the direction sought with a large enough effect; inconclusive = small, poorly fitted or top-dose-only effect, or another doubt; inactive = no such curve, though single readings can be large; an effect the other way counts as inactive or inconclusive.

COc1ccc2sc(-c3ccccc3OC)c(-c3ccc4c(c3)OCCO4)c2c1	Pf growth 48h 10µM, Pf growth 96h 2.6µM
COc1cc2ccccc2cc1C(=O)NC(=S)Nc1nnn(C)n1	Pf growth 96h inconclusive
C=CCN(c1ccc(F)cc1)S(=O)(=O)c1cc(C(=O)NC2CCC(O)CC2)ccc1Cl (stereo not drawn)	Pf growth 48h inconclusive, Pf growth 96h 5.2µM
COc1ccc(N(Cc2cc(=O)[nH]c3ccccc23)C(=O)CCl)cc1	Pf growth 48h inconclusive, Sm TGR block 7.9µM
COC(=O)c1ccccc1NC(=O)Cn1nc(C(F)(F)F)c2c1CCCC2	none (no result: Pf growth 48h, Pf growth 96h, SARS PLpro yeast)
Clc1ccccc1-c1nnc2sc(CCc3ccccc3)nn12	Pf growth 48h 13µM, SARS PLpro yeast inconclusive (no result: Pf growth 96h)
CN(c1ccccc1)S(=O)(=O)c1ccc2c(c1)oc(=O)n2C	Sm TGR block inconclusive
Cc1cccc(C)c1NC(=O)CN1C(=O)c2ccccc2Sc2ncccc21	none (no result: Pf growth 48h, Pf growth 96h, SARS PLpro yeast)
CC1CCN(C(=O)c2cc3c(=O)n(C)c4cc(Cl)ccc4c3s2)CC1	none (no result: Pf growth 48h, Pf growth 96h, SARS PLpro yeast)
CCOc1ccc(N(CC(=O)NCCc2ccccc2)C(=O)CCC(=O)Nc2cc(C)ccn2)cc1	Pf growth 48h 4.65µM
O=C1NC(=S)S/C1=C1\Sc2ccccc2N1CCCS(=O)(=O)O	Pf growth 96h 7.4µM
O=C1Nc2ccc(Br)cc2C1(O)Cc1ccncc1 (stereo not drawn)	none
O=C(N/N=C(\Cc1ncc[nH]1)c1ccccc1)c1cccnc1	Pf growth 48h 9.3µM, Pf growth 96h inconclusive
O=S(=O)(O)c1ccc(N=Nc2ccccc2)cc1	none
CCCCN(C/C=C/c1ccccc1OC)Cc1ccccc1	Pf growth 48h inconclusive, Pf growth 96h 8.3µM
Cc1ccc(C)c(OCCn2c(CCNC(=O)C3CCCCC3)nc3ccccc32)c1	none (no result: Pf growth 48h, Pf growth 96h, SARS PLpro yeast)
COc1ccc(-c2oc3ccc(-c4ccc(OC)nc4)cc3c2C#CC2(O)CCCCC2)cc1	Pf growth 48h inconclusive, Pf growth 96h 5.9µM
COc1cccc(/C(O)=C2/C(=O)C(=O)N(c3cc(C)on3)C2c2cccs2)c1 (stereo not drawn)	Sm TGR block inconclusive
Cc1cc(C)cc(N(CC(=O)NCc2ccc3c(c2)OCO3)C(=O)CCC(=O)Nc2ccccn2)c1	Pf growth 48h 1.31µM, Pf growth 96h inconclusive
CCOc1ccccc1NC(=O)C(OC(=O)C1CC1)c1ccccc1 (stereo not drawn)	Pf growth 48h inconclusive
Cc1ccc(-c2ccc(=O)n(CCC(=O)NCCc3ccccc3)n2)cc1	none (no result: Pf growth 48h, Pf growth 96h, SARS PLpro yeast)
COc1ccc(C(=O)NCCOC(C)C)cc1OC1CCN(C(C)=O)CC1	Pf growth 96h 10µM
COc1ccc(C(C)=O)cc1COC(=O)c1cc(C)oc1C	Sm TGR block inconclusive (no result: Pf growth 96h)
O=C(Nc1nnc(Cc2ccccc2)s1)C1CCC1	Pf growth 48h inconclusive, Pf growth 96h 1.65µM, Sm TGR block inconclusive
CCN1CCN(c2ccc(S(=O)(=O)N3CCCCC3)cc2NC(=O)c2cccc(C)c2)CC1	Pf growth 48h 12µM, Pf growth 96h inconclusive
CCCCCC(=O)Nc1cccc(C2=NOC3(C2)C[C@H](C(N)=O)N(C(=O)c2ccccc2C(=O)c2ccccc2)C3)c1 (stereo partly drawn)	Pf growth 48h 9.3µM, Pf growth 96h inconclusive
CCc1ccc2occ(CC(=O)Nc3sc4c(c3C(=O)OC)CCC4)c2c1	none (no result: Pf growth 48h, Pf growth 96h, SARS PLpro yeast)
Cc1cc(C(=O)OC(C(=O)Nc2ccc(C)c(Cl)c2)c2ccccc2)c(C)o1 (stereo not drawn)	Pf growth 48h 10.4µM, Pf growth 96h inconclusive
Cc1csc(NC(=O)c2oc3ccccc3c2C)n1	none
COc1ccc(OC)c(S(=O)(=O)N2CCC(c3nc4ccccc4[nH]3)CC2)c1	Pf growth 48h inconclusive, Pf growth 96h 10.4µM
O=C(/C=C/c1ccco1)NC(=S)Nc1nc(-c2ccc(Cl)cc2)cs1	Pf growth 96h inconclusive
O=C(CCC1N=C2c3ccccc3N=C(SCc3ccc(F)cc3)N2C1=O)NCc1ccco1 (stereo not drawn)	Pf growth 48h inconclusive, Pf growth 96h inconclusive, Sm TGR block 25.1µM, SARS PLpro yeast inconclusive
O=c1[nH]c(Nc2ccc(F)cc2)cc2ccccc12	Pf growth 96h inconclusive, Sm TGR block 35µM (no result: Pf growth 48h)
COc1ccc(C(=O)c2no[n+]([O-])c2C(=O)c2ccc(OC)cc2)cc1	Pf growth 48h inconclusive, Sm TGR block 0.35µM
COc1ccc(N2C(=O)C(Cl)=C(Nc3ccc(OC)cc3OC)C2=O)cc1	Sm TGR block 28µM
COc1ccccc1NC(=S)NC(=O)CC(C)C	Pf growth 96h inconclusive, Sm TGR block 28.2µM
COc1ccc(NC(=O)c2c(N)no[n+]2[O-])cc1	Pf growth 96h inconclusive
COc1ccc(C(=O)NNC(=S)NC(=O)c2cccs2)cc1	none
Cc1ccc(O)c(C(=O)c2cc(C(=O)NCCc3ccccc3)c(=O)n(CCc3ccccc3)c2)c1	Pf growth 48h 1.9µM, Pf growth 96h 1.5µM
Cc1cc(C)cc(N(CC(=O)Nc2ccc(-c3nc4ccc(C)cc4s3)cc2)S(C)(=O)=O)c1	Pf growth 96h 4.1µM
COc1ccc(CCC(C)NC(=O)CCc2ccccc2)c(OC)c1 (stereo not drawn)	Pf growth 48h 9.28µM, Pf growth 96h inconclusive
COC(=O)C1=C(c2ccc(C(C)=O)cc2)C[C@@H]2CC[C@H]1N2C	none
CN(C)[C@H]1C(=O)C(C(N)=O)=C(O)[C@]2(O)C(=O)C3=C(O)c4c(O)cccc4[C@@](C)(O)[C@H]3C[C@@H]12	Pf growth 48h 5.7µM, Pf growth 96h 0.72µM (no result: Sm TGR block, SARS PLpro yeast)
Cc1nn(-c2ccccn2)c2c1C(c1c(F)cccc1Cl)C1=C(N2)c2ccccc2C1=O (stereo not drawn)	Pf growth 48h 10.4µM, Pf growth 96h 9.28µM
O=C(CSCC(=O)NC1CC1)Nc1ccccc1	none
CCCCC(=O)Nc1cnc(NC(=O)c2cccs2)cc1C	none
Cc1ccc(-n2c(N)c(C(=O)Nc3c(C)n(C)n(-c4ccccc4)c3=O)c3nc4ccccc4nc32)cc1C	Pf growth 48h 10µM, Pf growth 96h inconclusive
CN(C)c1cc[n+](CC(=O)Nc2ccc(OC(F)F)cc2)cc1	Pf growth 48h 2.3µM, Pf growth 96h 0.47µM
CC(=O)OC[C@H]1O[C@@](COC(C)=O)(O[C@H]2O[C@H](COC(C)=O)[C@@H](OC(C)=O)[C@H](OC(C)=O)[C@H]2OC(C)=O)[C@@H](OC(C)=O)[C@@H]1OC(C)=O	none (no result: Sm TGR block, SARS PLpro yeast)
O=c1c2ccccc2nnn1CSc1nnc(-c2cccnc2)n1-c1ccccc1F	Pf growth 48h inconclusive
CC1(C)Cc2nc3sc4c(=O)n(CC(=O)NCc5ccco5)cnc4c3cc2CO1	Sm TGR block 35µM
O=C(CS(=O)(=O)c1cn(CC(=O)N2CCCC2)c2ccccc12)Nc1ccccc1F	Pf growth 96h inconclusive
O=C(Nc1ccc2ccccc2c1)C(c1ccccc1)C1CCCC1 (stereo not drawn)	Pf growth 48h 8.28µM, Pf growth 96h 2.08µM

High-throughput results (PubChem BioAssay)
